PubChem BioAssay
Active and inactive are the calls of the source. Unless noted, no stated cut-off is given here; in the data, active means inhibition above about 80%; inactive means the rest.

Experiments:
[1] = target: NAD(+) hydrolase SARM1 (Homo sapiens) (UniProt Q6SZW1); test: blocking NAD cleavage by SARM1 SAM-TIR – cell lysate, NAD-Glo luminescence (AID 1508614;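 active means compound whose remaining NAD level is above about 45 nM, limit read from the data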); conditions: SAM-TIR HEK293T lysate NADase, at 1 µM, stronger effect = higher value
[2] = galactose survival enhancers in mitochondrial complex I cybrids – cell-based, galactose medium, ATP luminescence, primary screen (AID 1645843;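 active means z-score of at least 1.8 in each of two replicates, scored against plate mean and spread of sample wells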;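 further: positive z means more ATP and so rescue of galactose-driven cybrid death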); conditions: complex I mutant cybrid cells, 72 h, stronger effect = higher value
[3] = growth inhibition, single agent or in combination, cell-based, chromothripsis tumors, cisplatin or BGB combos (AID 1671449); conditions: LFS_MB_P medulloblastoma cells;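 further: cells exposed for 96 hours; 0% = vehicle DMSO and 100% = killing by high DMSO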
[4] = growth inhibition, single agent and combos, cell-based, chromothripsis tumors, cisplatin or BGB combos (AID 1671450); conditions: HDN33 neuroblastoma cells, stronger effect = higher value;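 further: cells exposed to compound for four days; 0% = vehicle DMSO and 100% = cell killing by high DMSO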
[5] = growth inhibition, single agents and combos, ICB984, cell-based, cisplatin or BGB combos, synergistic combos for chromothripsis tumors (AID 1671451; call rule not given here;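 further: cells exposed for 96 hours before readout; 0% = vehicle DMSO and 100% = killing by high DMSO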); conditions: ICB984 medulloblastoma cells, drug combinations, stronger effect = higher value
[6] = growth inhibition, single agents and combos, LFS_MB_1R, cell-based, cisplatin or BGB combos, synergistic combos for chromothripsis tumors (AID 1671452); conditions: LFS_MB_1R medulloblastoma cells, stronger effect = higher value;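 further: cells exposed for 96 hours before readout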
[7] = growth inhibition, single agents and combos, HTB85, cell-based, BGB or cisplatin IC20 combos, synergistic combos for chromothripsis tumors (AID 1671453); conditions: HTB85 osteosarcoma cells, drug combinations, stronger effect = higher value;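 further: cells exposed for 96 hours before readout; 0% = vehicle DMSO and 100% = high DMSO killing control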
[8] = growth inhibition, single agents and combos, CRL2098, cell-based, BGB or cisplatin IC20 combos, synergistic combos for chromothripsis tumors (AID 1671454); conditions: CRL2098 osteosarcoma cells, drug combinations, stronger effect = higher value;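 further: cells exposed for 96 h before readout; 0% = vehicle DMSO and 100% = killing by high DMSO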
[9] = growth inhibition, single agents and combos, HD-MB03, cell-based, BGB or cisplatin IC20 combos, synergistic combos for chromothripsis tumors (AID 1671455; in the data active means inhibition above about 83%;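 further: 0% = vehicle DMSO and 100% = high DMSO as cytotoxic control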); conditions: HD-MB03 medulloblastoma cells, stronger effect = higher value
[10] = growth inhibition, single agents and combos, UWB1.289, cell-based, BGB or cisplatin combos, synergistic combos for chromothripsis tumors (AID 1671456); conditions: UWB1.289 ovarian carcinoma cells, stronger effect = higher value;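 further: cells exposed to compound for four days; 0% = vehicle DMSO and 100% = killing by high DMSO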
[11] = growth inhibition, single agents and combos, LFS_MB_2R, cell-based, cisplatin combos, synergistic combos for chromothripsis tumors (AID 1671457); conditions: LFS_MB_2R medulloblastoma cells, stronger effect = higher value;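 further: cells exposed to compound for four days before readout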
[12] = growth inhibition, MDA-MB-436, cell-based, BGB or cisplatin combos, synergistic combos for chromothripsis tumors (AID 1671458; call rule not given here;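 further: cells exposed for 96 hours; 0% = vehicle DMSO and 100% = killing by high DMSO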); conditions: MDA-MB-436 breast carcinoma growth inhibition, drug combinations, stronger effect = higher value
[13] = UWB1.289_BRCA1 ovarian cancer growth, cell-based, BGB or cisplatin combinations (AID 1671459); conditions: UWB1.289 BRCA1 ovarian carcinoma, drug combinations, stronger effect = higher value
[14] = drug combination toxicity in non-malignant astrocytes – cell-based, BGB or cisplatin IC20 combos, cytotoxicity control for chromothriptic childhood tumor combination screen (AID 1671460); conditions: Human astrocytes, viability inhibition, drug combinations, at 0.5 µM, stronger effect = higher value;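 further: cells exposed to compounds for 96 hours before viability readout; 0% = vehicle and 100% = killing control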
[15] = BT084 cell growth, single and combined drugs, ICGC_MB145, cisplatin and BGB IC40 combos (AID 1671461); conditions: BT084 medulloblastoma cells, drug combinations, stronger effect = higher value;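 further: cells exposed to drugs for 96 hours; 0% = vehicle DMSO and 100% = high DMSO full killing control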
[16] = RCMB18 cell growth, single agent and combined, cisplatin and BGB IC40 combos (AID 1671462); conditions: RCMB18 medulloblastoma cells, stronger effect = higher value;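 further: cells exposed to compound for four days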
[17] = CRL1545 cell growth, single agent and combined, cisplatin and BGB IC20 combos (AID 1671464); conditions: CRL1545 osteosarcoma cells, stronger effect = higher value;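 further: cells exposed to compound for 96 hours before readout; 0% = vehicle DMSO and 100% = high DMSO killing control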
F380Y = test: BK channel mutant inhibitors and activators – cell-based, U2OS BacMam, thallium flux, beta subunits, selectivity assay, profiling panel (AID 1259406;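 active means thallium flux through the channel raised or lowered by more than 3 SD from vehicle-only wells, actives on both sides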;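 further: initial slope of Thallos dye fluorescence rise after thallium is added; log ratio against the mean of 0.3% DMSO vehicle wells on the same plate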); conditions: U2OS BacMam BK variants, at 30 µM
F380Y/beta1 = test: as above; conditions: U2OS BacMam BK variants, at 30 µM
[18] = measured here: combination with BGB IC40, at 0.05 µM
[19] = measured here: with BGB IC20 combination, at 0.5 µM
[20] = measured here: with cisplatin IC20 combination, at 0.5 µM
[21] = measured here: combination with cisplatin, at 0.5 µM
[22] = measured here: combination with cisplatin, at 5 µM

Chain of NAD(+) hydrolase SARM1 (Homo sapiens) (Q6SZW1 whole entry, looked up): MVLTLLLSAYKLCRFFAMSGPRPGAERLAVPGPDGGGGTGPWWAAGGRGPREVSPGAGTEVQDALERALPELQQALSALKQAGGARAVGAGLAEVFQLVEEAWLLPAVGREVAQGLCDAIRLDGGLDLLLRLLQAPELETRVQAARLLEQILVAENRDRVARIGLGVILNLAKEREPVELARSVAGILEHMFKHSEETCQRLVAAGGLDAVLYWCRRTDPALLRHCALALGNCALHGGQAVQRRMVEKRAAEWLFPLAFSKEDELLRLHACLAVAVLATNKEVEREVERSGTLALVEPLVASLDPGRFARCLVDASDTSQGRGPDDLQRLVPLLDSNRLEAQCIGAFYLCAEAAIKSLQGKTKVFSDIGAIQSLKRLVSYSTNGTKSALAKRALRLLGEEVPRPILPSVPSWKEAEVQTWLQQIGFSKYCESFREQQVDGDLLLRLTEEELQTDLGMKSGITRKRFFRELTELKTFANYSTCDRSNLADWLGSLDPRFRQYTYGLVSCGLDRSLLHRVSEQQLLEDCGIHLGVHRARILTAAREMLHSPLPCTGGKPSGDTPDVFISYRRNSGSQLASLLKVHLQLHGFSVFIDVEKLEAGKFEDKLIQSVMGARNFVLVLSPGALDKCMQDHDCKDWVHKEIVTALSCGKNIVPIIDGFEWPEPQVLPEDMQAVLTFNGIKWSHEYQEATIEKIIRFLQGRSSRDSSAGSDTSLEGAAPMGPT

C[C@H]1COc2c(C3(N)CC3)c(F)cc3c(=O)c(C(=O)O)cn1c23
remaining NAD [1]: 10 nM (inactive)
z-score [2]: 0.735 (inactive)
inhibition ([3]; at 0.5 µM, stronger effect = higher value): -4.46% (inactive)
inhibition ([3]; measured here: combination with BGB IC20, at 0.005 µM): -13%
inhibition ([3]; measured here: combination with BGB IC40, at 0.005 µM): -17.8%
inhibition [3, 18]: -33.8%
inhibition ([3]; measured here: combination with cisplatin, at 0.5 µM, stronger effect = higher value): -7.85%
inhibition ([3]; measured here: combination with cisplatin, at 5 µM, stronger effect = higher value): -33.3%
inhibition ([4]; BGB combo, at 5 µM): -18.1%
inhibition ([4]; at 0.5 µM): -10.4% (inactive)
inhibition ([4]; cisplatin combo, at 5 µM): -7.06%
inhibition [4, 19]: -22.3%
inhibition [4, 20]: -3.47%
inhibition ([4]; single agent, at 5 µM): -13.5%
inhibition ([5]; BGB IC20 combo, at 0.005 µM): -21.1%
inhibition ([5]; BGB IC40 combo, at 0.005 µM): 4.03%
inhibition ([5]; BGB IC40 combo, at 0.05 µM): -27.4%
inhibition ([5]; at 0.5 µM): -17.9% (inactive)
inhibition ([5]; cisplatin combo, at 0.05 µM): -30.9%
inhibition ([5]; cisplatin combo, at 0.5 µM): -13.3%
inhibition ([5]; cisplatin combo, at 5 µM): -41.9%
inhibition ([5]; measured here: 5 uM single agent, at 5 µM): -29.9%
inhibition ([6]; at 0.5 µM): -26.1% (inactive)
inhibition [6, 18]: -41.4%
inhibition [6, 21]: -26.2%
inhibition [6, 22]: -29.7%
inhibition ([7]; at 0.5 µM): -9.68% (inactive)
inhibition ([7]; measured here: with BGB IC20, at 0.5 µM): -30.1%
inhibition ([7]; measured here: with BGB IC20, at 5 µM): -48.1%
inhibition ([7]; measured here: with cisplatin IC20, at 0.5 µM): -17.4%
inhibition ([7]; measured here: with cisplatin IC20, at 5 µM): -41%
inhibition ([7]; single agent, at 5 µM): 3.14%
inhibition ([8]; at 0.5 µM): -44.1% (inactive)
inhibition ([8]; measured here: combination with BGB at IC20, at 0.5 µM): -27.6%
inhibition ([8]; measured here: combination with cisplatin at IC20, at 0.5 µM): -41.6%
inhibition ([9]; at 0.5 µM): -8.87% (inactive)
inhibition ([9]; measured here: combo with BGB at IC20, at 0.5 µM): -6%
inhibition ([9]; measured here: combo with cisplatin at IC20, at 0.5 µM): -11.8%
inhibition ([10]; at 0.5 µM): 2.11% (inactive)
inhibition ([10]; measured here: inhibition with BGB combination, at 0.05 µM): -7.87%
inhibition ([10]; measured here: inhibition with cisplatin combination, at 0.05 µM): -10.7%
inhibition ([11]; at 0.5 µM): -20.7% (inactive)
inhibition [11, 21]: -28.1%
inhibition [11, 22]: -123%
inhibition ([12]; at 0.5 µM): -24.5% (inactive)
inhibition ([12]; measured here: BGB combination, at 0.5 µM): -30.5%
inhibition ([12]; measured here: BGB combination, at 5 µM): -26.3%
inhibition ([12]; measured here: cisplatin combination, at 0.5 µM): -33.6%
inhibition ([12]; measured here: cisplatin combination, at 5 µM): 0.273%
inhibition ([13]; BGB combination, concentration series, at 5 µM): -9.44%
inhibition ([13]; at 0.5 µM): -1.55% (inactive)
inhibition ([13]; cisplatin combination, concentration series, at 5 µM): -1.09%
inhibition [14]: 5.46% (inactive)
inhibition ([14]; measured here: combo with BGB IC20): 4.83%
inhibition ([14]; measured here: combo with cisplatin IC20): -0.547%
inhibition ([15]; at 0.5 µM): -36.3% (inactive)
inhibition ([15]; cisplatin combination, at 0.5 µM): -17.3%
inhibition ([15]; cisplatin combination, at 5 µM): -31.8%
inhibition ([15]; measured here: BGB IC40 combination 0.05 uM, at 0.05 µM): 22.3%
inhibition ([15]; single agent, at 5 µM): -28.3%
inhibition ([16]; at 0.5 µM): -18.8% (inactive)
inhibition ([16]; cisplatin combo, at 5 µM): -20.9%
inhibition ([16]; measured here: BGB IC40 combination, at 0.05 µM): -11.8%
inhibition [16, 21]: -24.3%
inhibition ([16]; single agent, at 5 µM): -38.1%
inhibition ([17]; at 0.5 µM): 9.56% (inactive)
inhibition [17, 19]: -3.27%
inhibition [17, 20]: 14.1%
inhibition ([17]; single agent, at 0.05 µM): -13.5%
inhibition ([17]; single agent, at 5 µM): 10.7%
log fold change Tl+ flux (F380Y): -0.0868 (inactive)
log fold change Tl+ flux (F380Y/beta1): 0.0568 (inactive)
